{"source": "the supplement of paper PMC8728848", "test_in_all_cases": "glycan array binding signal (z-score within array); higher = stronger binding", "details_in_all_cases": "glycan notation: IUPAC condensed, linker removed", "key": {"[1]": {"target": "Man(a1-3)[Man(a1-6)]Man(b1-4)GlcNAc(b1-4)[Fuc(a1-6)]GlcNAc", "method_in_brief": "(§1)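 Glycan array binding is given as a within-array Z-score, which can be read as non-binding when negative. The arrays, 3228 of them, came from the Consortium for Functional Glycomics database and were retained only where the protein sequence was available. Z-scores were averaged across arrays of the same protein sequence at different concentrations or buffers and across linkers.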"}, "MurNAc(b1-4)GlcNAc": {"target": "MurNAc(b1-4)GlcNAc", "method_in_brief": "as §1"}, "[2]": {"target": "Neu5Ac(a2-3)Gal(b1-3)GalNAc(b1-4)[Neu5Ac(a2-3)]Gal(b1-4)Glc", "method_in_brief": "as §1"}, "[3]": {"target": "Neu5Ac(a2-3)Gal(b1-3)GlcNAc(b1-2)Man(a1-3)[GlcNAc(b1-4)][Neu5Ac(a2-3)Gal(b1-3)GlcNAc(b1-2)Man(a1-6)]Man(b1-4)GlcNAc(b1-4)GlcNAc", "method_in_brief": "as §1"}, "[4]": {"target": "Neu5Ac(a2-3)Gal(b1-3)[Fuc(a1-4)]GlcNAc(b1-3)Gal(b1-3)[Fuc(a1-4)]GlcNAc", "method_in_brief": "as §1"}, "[5]": {"target": "Neu5Ac(a2-3)Gal(b1-4)GlcNAc(b1-3)Gal(b1-4)GlcNAc(b1-3)GalNAc", "method_in_brief": "as §1"}, "[6]": {"target": "Neu5Ac(a2-3)Gal(b1-4)GlcNAc(b1-3)Gal(b1-4)GlcNAc(b1-3)[Neu5Ac(a2-3)Gal(b1-4)GlcNAc(b1-3)Gal(b1-4)GlcNAc(b1-6)]GalNAc", "method_in_brief": "as §1"}, "[7]": {"target": "Neu5Ac(a2-3)Gal(b1-4)GlcNAc(b1-6)GalNAc", "method_in_brief": "as §1"}, "[8]": {"target": "Neu5Ac(a2-3)Gal(b1-4)GlcNAc(b1-6)[Gal(b1-3)]GalNAc", "method_in_brief": "as §1"}, "[9]": {"target": "Neu5Ac(a2-3)Gal(b1-4)GlcNAc(b1-6)[Neu5Ac(a2-3)Gal(b1-3)]GalNAc", "method_in_brief": "as §1"}, "[10]": {"target": "Neu5Ac(a2-3)Gal(b1-4)GlcNAc6S", "method_in_brief": "as §1"}, "[11]": {"target": "Neu5Ac(a2-6)Gal(b1-4)GlcNAc(b1-2)Man(a1-3)[Neu5Ac(a2-6)Gal(b1-4)GlcNAc(b1-2)Man(a1-6)]Man(b1-4)GlcNAc(b1-4)[Fuc(a1-6)]GlcNAc", "method_in_brief": "as §1"}, "[12]": {"target": "Neu5Ac(a2-6)Gal(b1-4)GlcNAc(b1-3)Gal(b1-3)GlcNAc", "method_in_brief": "as §1"}, "[13]": {"target": "Neu5Ac(a2-8)Neu5Ac(a2-3)Gal(b1-4)Glc", "method_in_brief": "as §1"}, "[14]": {"target": "Neu5Ac(a2-8)Neu5Ac(a2-3)[GalNAc(b1-4)]Gal(b1-4)Glc", "method_in_brief": "as §1"}, "[15]": {"target": "Neu5Gc(b2-6)Gal(b1-4)GlcNAc", "method_in_brief": "as §1"}}, "note": "This excerpt belongs to a sample that is enriched for the strongest signals.", "data": [{"binder": "APVPVTKLVCDGDTYKCTAYLDFGDGRWVAQWDTNVFHTG", "note": "[PhoSpL (Pholiota squarrosa)]", "values": [{"measurement": "glycan array binding signal (z-score)", "setting": "[1]", "value": 6.32}, {"measurement": "glycan array binding signal (z-score)", "setting": "MurNAc(b1-4)GlcNAc", "value": -0.337}, {"measurement": "glycan array binding signal (z-score)", "setting": "[2]", "value": 0.143}, {"measurement": "glycan array binding signal (z-score)", "setting": "[3]", "value": -0.151}, {"measurement": "glycan array binding signal (z-score)", "setting": "[4]", "value": -0.57}, {"measurement": "glycan array binding signal (z-score)", "setting": "[5]", "value": 0.1}, {"measurement": "glycan array binding signal (z-score)", "setting": "[6]", "value": -0.169}, {"measurement": "glycan array binding signal (z-score)", "setting": "[7]", "value": -0.386}, {"measurement": "glycan array binding signal (z-score)", "setting": "[8]", "value": 0.254}, {"measurement": "glycan array binding signal (z-score)", "setting": "[9]", "value": -0.322}, {"measurement": "glycan array binding signal (z-score)", "setting": "[10]", "value": 0.087}, {"measurement": "glycan array binding signal (z-score)", "setting": "[11]", "value": 4.01}, {"measurement": "glycan array binding signal (z-score)", "setting": "[12]", "value": -0.422}, {"measurement": "glycan array binding signal (z-score)", "setting": "[13]", "value": -0.197}, {"measurement": "glycan array binding signal (z-score)", "setting": "[14]", "value": -0.373}, {"measurement": "glycan array binding signal (z-score)", "setting": "[15]", "value": 0.132}]}]}
